Results reported in the supplement of paper PMC8728848.
The entries come from a sample that favours the strongest signals as a whole.

How the values were obtained:
Assay in all cases: glycan array binding signal (z-score within array); higher = stronger binding
Conditions in all cases: glycan notation: IUPAC condensed, linker removed
Fuc(a1-2)Gal(b1-3)GalNAc = molecular target: Fuc(a1-2)Gal(b1-3)GalNAc
Summary of the method: (§1)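 The Consortium for Functional Glycomics database supplied 3228 glycan arrays, of which those lacking an available protein sequence were dropped. The binding signal, a within-array Z-score, was averaged across arrays of the same protein sequence and across linkers. Negative scores can be read as non-binding.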

Fuc(a1-2)Gal(b1-4)Glc6S = molecular target: Fuc(a1-2)Gal(b1-4)Glc6S
Summary of the method: as §1

Fuc(a1-2)Gal(b1-4)GlcNAc = molecular target: Fuc(a1-2)Gal(b1-4)GlcNAc
Summary of the method: as §1

[1] = molecular target: Fuc(a1-2)Gal(b1-4)GlcNAc(b1-2)Man(a1-3)[Fuc(a1-2)Gal(b1-4)GlcNAc(b1-2)Man(a1-6)]Man(b1-4)GlcNAc(b1-4)GlcNAc
Summary of the method: as §1

[2] = molecular target: Fuc(a1-2)Gal(b1-4)GlcNAc(b1-3)Gal(b1-4)GlcNAc
Summary of the method: as §1

[3] = molecular target: Fuc(a1-2)Gal(b1-4)GlcNAc(b1-3)Gal(b1-4)GlcNAc(b1-3)Gal(b1-4)GlcNAc
Summary of the method: as §1

[4] = molecular target: Fuc(a1-2)Gal(b1-4)GlcNAc(b1-3)[Fuc(a1-2)Gal(b1-4)GlcNAc(b1-6)]GalNAc
Summary of the method: as §1

[5] = molecular target: Fuc(a1-2)Gal(b1-4)GlcNAc6S
Summary of the method: as §1

[6] = molecular target: Fuc(a1-2)Gal(b1-4)[Fuc(a1-3)]GlcNAc
Summary of the method: as §1

[7] = molecular target: Fuc(a1-2)Gal6S(b1-4)Glc6S
Summary of the method: as §1

[8] = molecular target: Fuc(a1-2)[Gal(a1-3)]Gal(b1-3)GlcNAc(b1-2)Man(a1-3)[Fuc(a1-2)[Gal(a1-3)]Gal(b1-3)GlcNAc(b1-2)Man(a1-6)]Man(b1-4)GlcNAc(b1-4)GlcNAc
Summary of the method: as §1

[9] = molecular target: Fuc(a1-2)[Gal(a1-3)]Gal(b1-4)GlcNAc(b1-2)Man(a1-3)[Fuc(a1-2)[Gal(a1-3)]Gal(b1-4)GlcNAc(b1-2)Man(a1-6)]Man(b1-4)GlcNAc(b1-4)[Fuc(a1-6)]GlcNAc
Summary of the method: as §1

[10] = molecular target: Fuc(a1-2)[Gal(a1-3)]Gal(b1-4)[Fuc(a1-3)]Glc
Summary of the method: as §1

[11] = molecular target: Fuc(a1-2)[Gal(a1-3)]Gal(b1-4)[Fuc(a1-3)]GlcNAc(b1-3)GalNAc
Summary of the method: as §1

[12] = molecular target: Fuc(a1-2)[GalNAc(a1-3)]Gal
Summary of the method: as §1

Fuc(a1-3)GlcNAc = molecular target: Fuc(a1-3)GlcNAc
Summary of the method: as §1

[13] = molecular target: Fuc(a1-3)[Gal(b1-4)]GlcNAc(b1-4)Gal(b1-4)[Fuc(a1-3)]GlcNAc(b1-4)Gal(b1-4)[Fuc(a1-3)]GlcNAc
Summary of the method: as §1

[14] = molecular target: Gal(a1-3)Gal(b1-4)GlcNAc(b1-3)GalNAc
Summary of the method: as §1

[15] = molecular target: Gal(a1-3)Gal(b1-4)[Fuc(a1-3)]GlcNAc(b1-2)Man(a1-3)[Gal(a1-3)Gal(b1-4)[Fuc(a1-3)]GlcNAc(b1-2)Man(a1-6)]Man(b1-4)GlcNAc(b1-4)GlcNAc
Summary of the method: as §1

Gal(a1-6)Glc = molecular target: Gal(a1-6)Glc
Summary of the method: as §1

Gal(b1-3)GalNAc = molecular target: Gal(b1-3)GalNAc
Summary of the method: as §1

[16] = molecular target: Gal(b1-3)GlcNAc(b1-3)Gal(b1-4)Glc
Summary of the method: as §1

[17] = molecular target: Gal(b1-3)[Fuc(a1-4)]GlcNAc(b1-3)Gal(b1-4)[Fuc(a1-3)]GlcNAc
Summary of the method: as §1

[18] = molecular target: Gal(b1-4)GlcNAc(b1-2)Man(a1-3)[Gal(b1-4)GlcNAc(b1-2)Man(a1-6)]Man(b1-4)GlcNAc(b1-4)[Fuc(a1-6)]GlcNAc
Summary of the method: as §1

[19] = molecular target: Gal(b1-4)GlcNAc(b1-2)[Gal(b1-4)GlcNAc(b1-4)]Man(a1-3)[GlcNAc(b1-4)][Gal(b1-4)GlcNAc(b1-2)[Gal(b1-4)GlcNAc(b1-6)]Man(a1-6)]Man(b1-4)GlcNAc(b1-4)GlcNAc
Summary of the method: as §1

[20] = molecular target: Gal(b1-4)GlcNAc(b1-2)[Gal(b1-4)GlcNAc(b1-6)]Man(a1-6)[Gal(b1-4)GlcNAc(b1-2)Man(a1-3)]Man(b1-4)GlcNAc(b1-4)GlcNAc
Summary of the method: as §1

[21] = molecular target: Gal(b1-4)GlcNAc(b1-2)[Gal(b1-4)GlcNAc(b1-6)]Man(a1-6)[GlcNAc(b1-4)][Gal(b1-4)GlcNAc(b1-2)Man(a1-3)]Man(b1-4)GlcNAc(b1-4)GlcNAc
Summary of the method: as §1

[22] = molecular target: Gal(b1-4)GlcNAc(b1-3)Gal(b1-3)GlcNAc
Summary of the method: as §1

[23] = molecular target: Gal(b1-4)GlcNAc(b1-3)GalNAc
Summary of the method: as §1

Gal4S(b1-4)GlcNAc = molecular target: Gal4S(b1-4)GlcNAc
Summary of the method: as §1

[24] = molecular target: GalNAc(a1-3)GalNAc(b1-3)Gal(a1-4)Gal(b1-4)GlcNAc
Summary of the method: as §1

[25] = molecular target: GalNAc(b1-3)Gal(a1-6)Gal(b1-4)Glc
Summary of the method: as §1

[26] = molecular target: GlcNAc(a1-6)Gal(b1-4)GlcNAc
Summary of the method: as §1

Kdn(a2-3)Gal(b1-4)GlcNAc = molecular target: Kdn(a2-3)Gal(b1-4)GlcNAc
Summary of the method: as §1

[27] = molecular target: Neu5Ac(a2-3)Gal(b1-4)[Fuc(a1-3)]GlcNAc(b1-3)Gal
Summary of the method: as §1

[28] = molecular target: Neu5Ac(a2-3)Gal(b1-4)[Fuc(a1-3)]GlcNAc(b1-3)Gal(b1-4)GlcNAc
Summary of the method: as §1

[29] = molecular target: Neu5Ac(a2-6)Gal(b1-4)GlcNAc(b1-2)Man(a1-3)[Neu5Ac(a2-6)Gal(b1-4)GlcNAc(b1-2)Man(a1-6)]Man(b1-4)GlcNAc(b1-4)GlcNAc
Summary of the method: as §1

[30] = molecular target: Neu5Gc(a2-6)Gal(b1-4)GlcNAc
Summary of the method: as §1

B1: CV-2L (Chromobacterium violaceum), Q7NX84 (protein)
chain: MAQQGVFTLPARINFGVTVLVNSAATQHVEIFVDNEPRAAFSGVGTGDNNLGTKVINSGSGNVRVQITANGRQSDLVSSQLVLANKLNLAVVGSEDGTDMDYNDSIVILNWPLG
- glycan array binding signal (z-score) (Fuc(a1-2)Gal(b1-3)GalNAc): 0.156
- glycan array binding signal (z-score) (Fuc(a1-2)Gal(b1-4)Glc6S): 4.43
- glycan array binding signal (z-score) (Fuc(a1-2)Gal(b1-4)GlcNAc): 5.39
- glycan array binding signal (z-score) [1]: 5.17
- glycan array binding signal (z-score) [2]: 5.68
- glycan array binding signal (z-score) [3]: 5.57
- glycan array binding signal (z-score) [4]: 5.71
- glycan array binding signal (z-score) [5]: 5.42
- glycan array binding signal (z-score) [6]: 0.928
- glycan array binding signal (z-score) [7]: 4.37
- glycan array binding signal (z-score) [8]: -0.292
- glycan array binding signal (z-score) [9]: -0.257
- glycan array binding signal (z-score) [10]: -0.019
- glycan array binding signal (z-score) [11]: -0.294
- glycan array binding signal (z-score) [12]: -0.2
- glycan array binding signal (z-score) (Fuc(a1-3)GlcNAc): 1.49
- glycan array binding signal (z-score) [13]: -0.252
- glycan array binding signal (z-score) [14]: -0.341
- glycan array binding signal (z-score) [15]: -0.319
- glycan array binding signal (z-score) (Gal(a1-6)Glc): -0.347
- glycan array binding signal (z-score) (Gal(b1-3)GalNAc): -0.341
- glycan array binding signal (z-score) [16]: -0.304
- glycan array binding signal (z-score) [17]: 0.831
- glycan array binding signal (z-score) [18]: -0.275
- glycan array binding signal (z-score) [19]: -0.334
- glycan array binding signal (z-score) [20]: -0.307
- glycan array binding signal (z-score) [21]: -0.316
- glycan array binding signal (z-score) [22]: -0.343
- glycan array binding signal (z-score) [23]: -0.342
- glycan array binding signal (z-score) (Gal4S(b1-4)GlcNAc): -0.355
- glycan array binding signal (z-score) [24]: -0.306
- glycan array binding signal (z-score) [25]: -0.338
- glycan array binding signal (z-score) [26]: -0.342
- glycan array binding signal (z-score) (Kdn(a2-3)Gal(b1-4)GlcNAc): -0.31
- glycan array binding signal (z-score) [27]: -0.337
- glycan array binding signal (z-score) [28]: -0.308
- glycan array binding signal (z-score) [29]: -0.336
- glycan array binding signal (z-score) [30]: -0.326
